Experimental data from PubChem BioAssay (Tox21).
Inconclusive results are not listed. A call without a number means that no potency is given here. Active and inactive are the calls of the source. Calls come from the whole dose curve; as a rule, active = well fitted cell-killing curve with a large enough effect in the repeat runs; inconclusive = weak or mixed curves, or effect the other way; inactive = flat fitted curve, though single readings scatter.

assay: qHTS assay to identify small molecule antagonists of the estrogen receptor alpha (ER-alpha) signaling pathway using the BG1 cell line in the presence of 0.1 nM 17-beta-estradiol - cell viability counter screen (AID 1259241); conditions: VM7Luc4E2 (BG1) viability, CellTiter-Fluor protease, 22 h, 0.1 nM estradiol agonist added; series mostly up to 92.4 µM; note: nearly all actives have a fitted effect of over 40% in size
Source text: National Center for Advancing Translational Sciences [NCATS]
NIH Chemical Genomics Center [NCGC]
U.S. Environmental Protection Agency [EPA]
National Institutes of Environmental Health Sciences [NIEHS]
National Toxicology Program [NTP]
U.S. Food and Drug Administration [FDA]
Estrogen receptor (ER), a member of the nuclear hormone receptor plays an important role in development, metabolic homeostasis and reproduction. Two subtypes of ER, ER-alpha and ER-beta, have similar expression patterns with some uniqueness in both types. Endocrine disrupting chemicals (EDCs) and their interactions with steroid hormone receptors like ER causes disruption of normal endocrine function. Therefore, it is important to understand the effect of environmental chemicals in ER signaling pathway. For identifying ER antagonists, VM7Luc4E2 cell line was used to screen against Tox21 compound libraries.
VM7Luc4E2 cell line (provided by Denison MS, University of California) endogenously express full-length ER-alpha and is stably transfected with a plasmid containing four estrogen responsive elements (ERE) upstream of a luciferase reporter gene. The current screening for identification of ER-alpha inhibitors against Tox21 compound libraries used lower concentration (0.1 nM) of 17beta-Estradiol as a stimulator. The cytotoxicity of the Tox21 compound libraries against VM7Luc4E2 cell line was tested by measuring live-cell protease activity using CellTiter-Fluor assay in the same wells.
Tox21 Assay Protocol Summary:
VM7Luc4E2 cells were cultured in phenol red free assay medium containing 10% charcoal stripped FBS for 5 days prior to the assay. The cells were dispensed at 4,000 cells/well in 4 uL of assay medium into white wall/solid-bottom 1536-well plates (Corning Life Sciences, Corning, NY) using a Multidrop Combi (ThermoFisher Scientific, Waltham, MA) dispenser. After the assay plates were incubated at 37C and 5% CO2 for 24 hr, 23 nL of compounds dissolved in DMSO, positive controls or DMSO only was transferred to the assay plates by a Pintool station (Kalypsys, San Diego, CA). The transfer of compounds was followed by the addition of 1 uL of 0.1 nM (final concentration) agonist (17beta-Estradiol)/assay medium using a Flying Reagent Dispenser (FRD, Aurora Discovery, San Diego, CA). The plates were incubated at 37C and 5% CO2 for 22 hr. For cytotoxicity assay, 1 uL of CellTiter-Fluor reagent (Promega Corporation, Madison, WI) was added to each well using the FRD and after 30 min incubation at 37C and 5% CO2, The fluorescence intensity was measured using ViewLux plate reader (PerkinElmer, Shelton, CT).
Potency is the fitted concentration of half-maximal effect.

SMILES	Potency
c1ccc(N=NNc2ccccc2)cc1	inactive
Cc1cnc2c(C(=O)O)c(Cl)ccc2c1	inactive
c1cc[n+]2c(c1)-c1cccc[n+]1CC2	26.6 µM (active)
CC[N+]1(CC)CCC(OC(=O)C(O)(c2ccccc2)c2ccccc2)C1 (stereo not given)	inactive
CCCCN(CCCC)C(=S)S	inactive
Fc1ccc(C(OCCN2CCN(CCCc3ccccc3)CC2)c2ccc(F)cc2)cc1	29.8 µM (active)
C#CCC1=C(C)C(OC(=O)C2C(C=C(C)C)C2(C)C)CC1=O (stereo not given)	inactive
BrCC(Br)(Br)Br	inactive
Cc1ccc(C)c2ccccc12	inactive
CCC1COC(Cn2cncn2)(c2ccc(Cl)cc2Cl)O1 (stereo not given)	inactive
CC1=C2C[C@H]3[C@@H](CC=C4C[C@@H](O)CC[C@@]43C)[C@@H]2CC[C@]12O[C@@H]1C[C@H](C)CN[C@H]1[C@H]2C	inactive
O=[N+]([O-])c1cccc2cccc([N+](=O)[O-])c12	inactive
S=C=Nc1ccccc1	inactive
COC(=O)c1cc(Oc2ccc(Cl)cc2Cl)ccc1[N+](=O)[O-]	inactive
CC1(C)C(C=C(Cl)Cl)C1C(=O)OC(C#N)c1ccc(F)c(Oc2ccccc2)c1 (stereo not given)	inactive
O=c1[nH]c2cc(Cl)ccc2n1C1CCNCC1	inactive
O.O.O.O.O.O.O.O=S(=O)([O-])[O-].[Co+2]	inactive
CNC(=O)CSP(=O)(OC)OC	inactive
Nc1ccccc1-c1ccccc1	inactive
COP(=S)(OC)Oc1nc(Cl)c(Cl)cc1Cl	inactive

SMILES	Potency
NC(=O)C(Cl)Cl	inactive
CCC[CH2][Sn]([CH2]CCC)([O]C(C)=O)[O]C(C)=O	0.692 µM (active)
CCCCC(CC)COC(=O)OOC(C)(C)C (stereo not given)	inactive
O.O.O.O.O.O.O=S(=O)([O-])[O-].[Ni+2]	inactive
Oc1cccc(Cl)c1Cl	inactive
N#Cc1ccc(N(CC(N)=O)CC(F)(F)F)cc1C(F)(F)F	inactive
Cc1c([N+](=O)[O-])c(C)c([N+](=O)[O-])c(C(C)(C)C)c1[N+](=O)[O-]	inactive
Cc1ccccc1OP(=O)(Oc1ccccc1C)Oc1ccccc1C	inactive
Clc1ccc(C(Cl)(Cl)Cl)cc1Cl	inactive
C=Cc1cccc(CCl)c1	inactive
CCC(C)Br (stereo not given)	inactive
CCc1cccc(C)c1N(C(=O)CCl)[C@@H](C)COC	inactive
CC(C)N(C(=O)SC/C(Cl)=C/Cl)C(C)C	inactive
O=C(Nc1ccc(F)cc1F)c1cccnc1Oc1cccc(C(F)(F)F)c1	inactive
Cc1c([N+](=O)[O-])cc2c(c1[N+](=O)[O-])C(C)(C)CC2(C)C	inactive
Cc1ccc([N+](=O)[O-])[c]2c1[O][Hg]2	9.44 µM (active)
CN(C)c1ccc(N)cc1	47.4 µM (active)
Oc1ccc(Cl)c(Cl)c1	inactive
CCCCCCC[CH2][Sn]([Cl])([Cl])[CH2]CCCCCCC	inactive
COc1ccc2[nH]cc(CCN(C(C)C)C(C)C)c2c1	inactive
